Screening data: PubChem BioAssay, National Center for Advancing Translational Sciences (NCATS)
HCMV inh – blocks human cytomegalovirus replication. HFF cells, HCMV-luciferase reporter, 72 h; stronger effect = lower value. activity change, negative = inhibition, % at 57.5 µM. 410,000 compounds, 4.5% hits. AID 1259415; in the data active = activity change below about -60%; inconclusive = no clear call, values can overlap the other calls; inactive = above about -39%
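Luciferase read-out from HCMV-luciferase-infected HFFs (MOI 1 PFU/cell) 72 h post infection at 37C; compounds added after 16 h cell attachment; activity normalized between buffer-only basal and Salinomycin (10uM) inhibitor controls.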
FMDV inh – antivirals against foot and mouth disease virus; FMDV antiviral cell-based qHTS; Potency, µM (doses to about 57.9 µM), for inactives: at the top dose activity change, negative = inhibition, most hits filed as inhibitors; 410,000 compounds, 1.2% hits; AID 1159524; calls by dose curve; tested in HEK293T cells; also: read-out not given here; potency is read from the fitted curve at half-maximal effect; nearly all actives have a fitted effect of over 45% in size
AmpC inh detg – inhibitors of E. coli AmpC beta-lactamase with detergent; P00811; AmpC hydrolysis of nitrocefin, absorbance 480 nm, 0.01% Triton; Potency, µM (series often up to 114 µM), inactives show top-dose activity change, negative = inhibition, hits mostly inhibitors; 370,000 compounds, 0.041% hits; AID 485294;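 also: potency is read from the fitted curve at half-maximal effect; 0% = no-compound wells and -100% = no-enzyme wells; nearly all actives have a fitted effect of over 25% in size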
Target sequence (P00811 whole entry, looked up): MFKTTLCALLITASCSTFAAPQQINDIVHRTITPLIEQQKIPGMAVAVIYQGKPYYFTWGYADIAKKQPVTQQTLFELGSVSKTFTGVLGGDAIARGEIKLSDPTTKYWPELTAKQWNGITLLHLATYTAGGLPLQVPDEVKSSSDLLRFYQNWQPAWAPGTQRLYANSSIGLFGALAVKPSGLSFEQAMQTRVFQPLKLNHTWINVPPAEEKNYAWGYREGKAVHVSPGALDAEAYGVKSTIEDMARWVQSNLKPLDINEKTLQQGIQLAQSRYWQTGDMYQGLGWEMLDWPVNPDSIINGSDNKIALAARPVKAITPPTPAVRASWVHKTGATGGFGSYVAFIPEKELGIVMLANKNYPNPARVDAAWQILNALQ
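AmpC (5.3 nM in the dispensed reagent) in 20 mM phosphate pH 7.0 with 0.01% (detergent screen) or 0.0001% Triton X-100 was preincubated with compounds for 15 min at room temperature. Nitrocefin was then added from an 800 uM solution, and hydrolysis was followed at 480 nm.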
AmpC no deterg – blocks E. coli AmpC beta-lactamase in detergent-free assay; P00811; 330,000 compounds, 0.52% hits; AID 485341; AmpC nitrocefin hydrolysis, absorbance 480 nm, 0.0001% Triton; Potency, µM (doses to about 57.1 µM), without a hit: at the top dose activity change, negative = inhibition, hits mostly inhibitors;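 also: potency is read from the fitted curve at half-maximal effect; plate controls were no compound for no effect and no enzyme for full effect; nearly all actives have a fitted effect of over 20% in size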
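AmpC (5.3 nM in the dispensed reagent) in 20 mM phosphate pH 7.0 with 0.01% (detergent screen) or 0.0001% Triton X-100 was preincubated with compounds for 15 min at room temperature. Nitrocefin was then added from an 800 uM solution, and hydrolysis was followed at 480 nm.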
HCV inh – inhibitors of hepatitis C virus infection | 340,000 compounds, 3.4% hits | Huh7.5.1 HCVcc-Cre infection, luciferase reporter, 44 h | Potency, µM (series often up to 41.8 µM), inactives show at the top dose activity change, negative = inhibition, most hits filed as inhibitors; also: potency is read from the fitted curve at half-maximal effect
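A cell-based infection assay in which seeded cells (1,000 per well) receive test compound after 4 h, are inoculated with HCVcc-Cre at approximately 0.5 moi, and are incubated 44 h before luminescence detection.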
* = called active by the depositor; [ ] = dose if it differs, or a comment. Shown are actives, neighbours in structure and some others; about 7.3% of the full set was active somewhere. Unless noted, calls follow the shape of the dose curve; as a rule, active = well fitted curve in the direction sought with a large enough effect; inconclusive = small, poorly fitted or top-dose-only effect, or another doubt; inactive = no such curve, though single readings can be large; an effect the other way counts as inactive or inconclusive. Unless noted, % is scaled to controls: 0 for no effect and ±100 for the full control effect.

How did C[C@@H]1CN([C@@H](C)CO)C(=O)CCCn2cc(nn2)CO[C@H]1CN(C)C(=O)Nc1ccc(C(C)(C)C)cc1 do in these assays?
HCMV inh: 0.6

Results for COc1ccc(S(=O)(=O)N2c3cc(Cl)ccc3Oc3nc4ccccc4nc32)cc1 ?
HCMV inh: -89.3*; FMDV inh: 68.9%; AmpC inh detg: -8.3%; AmpC no deterg: -10.6%; HCV inh: inconclusive

Results for O=C(CSc1n[nH]c(=O)[nH]c1=O)NC1CCCCC1 ?
HCMV inh: 34.5; FMDV inh: -0.1%; AmpC inh detg: 3.4%; AmpC no deterg: -0.9%; HCV inh: 10.3%

How did NC1=NC(=O)C(c2ccccc2)C(=O)N1 (stereo not given) do in these assays?
HCMV inh: 31.9; FMDV inh: -7.2%; HCV inh: 7.7%

What do the screens show for `Fc1ccc(-c2noc3nc(Oc4ccccc4F)ccc23)cc1`?
HCMV inh: 57.8

How did CC(=O)OC(C)(C)/C=C/C(=O)[C@](C)(O)[C@H]1[C@H](O)C[C@@]2(C)[C@@H]3CC=C4[C@H](C[C@H](O)C(=O)C4(C)C)[C@]3(C)C(=O)C[C@]12C do in these assays?
FMDV inh: 17.8µM*; AmpC inh detg: inconclusive; AmpC no deterg: 155.1%; HCV inh: -16.5%

How did COc1ccc(CNC(=O)c2cnn(-c3ccc(OC)cc3)c2C2CCN(C(=O)OC(C)(C)C)CC2)cc1 do in these assays?
HCMV inh: 0.0; FMDV inh: 3.5%; AmpC inh detg: 12.0%

How did CCOc1ccc(-n2c(-c3ccc(OC)cc3)c[n+]3c2CCCCC3)cc1 do in these assays?
HCMV inh: -98.6*; FMDV inh: inconclusive; AmpC inh detg: inconclusive; AmpC no deterg: -0.9%; HCV inh: 7.94µM*

What do the screens show for `COc1cc(C=O)ccc1OCCCOc1ccccc1C(=O)O`?
HCMV inh: 26.4; FMDV inh: 8.91µM*; AmpC inh detg: -3.5%; AmpC no deterg: -21.9%; HCV inh: -13.0%

Results for OC(CNC1CCCC1)COc1ccc(Cl)cc1 (stereo not given) ?
HCMV inh: 16.4; FMDV inh: -4.3%; AmpC inh detg: 1.2%; AmpC no deterg: -10.5%; HCV inh: inconclusive

Results for CCCCN1C(=O)C(O)(CC(=O)c2ccc(C)cc2C)c2cc(Br)ccc21 (stereo not given) ?
HCMV inh: -35.0; FMDV inh: -2.3%; AmpC inh detg: -6.4%

What do the screens show for `CCN(Cc1ccccc1)C(=O)COC(=O)c1cnc(C)cn1`?
HCMV inh: -22.6; FMDV inh: -1.8%; AmpC inh detg: -1.7%; AmpC no deterg: -29.1%; HCV inh: 9.5%

How did CCOCN(C(=O)Cn1c(CC(C)C)nc2ccccc21)c1c(C)cccc1CC do in these assays?
HCMV inh: -61.5*; FMDV inh: -29.6%; AmpC inh detg: 3.7%

How did FC(F)(F)c1cccc(NC(=S)Nc2ccc(Cl)cc2Cl)c1 do in these assays?
HCMV inh: 1.6; FMDV inh: inconclusive; AmpC inh detg: -2.0%; AmpC no deterg: -26.3%; HCV inh: 18.6%

What do the screens show for `COc1ccc(NC(=S)c2ccc3ccccc3n2)cc1`?
FMDV inh: 67.1%; AmpC inh detg: -15.3%; AmpC no deterg: -24.9%; HCV inh: 5.3%

How did Cc1cccc(Cl)c1NC(=O)NCCCN1CCOCC1 do in these assays?
HCMV inh: 9.2

Results for COc1ccc(/C=C(/CC(=O)NCc2ccc(Cl)cc2)c2nc3ccccc3s2)cc1 ?
HCMV inh: inconclusive; FMDV inh: 11.6%; AmpC inh detg: 3.3%; AmpC no deterg: 17.8µM*; HCV inh: 0.5%

How did Cc1cccc(NC(=O)Cn2cc(C(=O)c3ccccc3)c3ccccc32)c1C do in these assays?
HCMV inh: -66.6*; FMDV inh: inconclusive; AmpC inh detg: 0.8%

Results for CC(=O)Nc1ccc2c(c1)Cc1c-2cc(Br)c(N)c1Br ?
HCMV inh: -22.1; FMDV inh: 29.9%; HCV inh: 11.2µM*

How did O=C(Nc1cccc(/C=C/c2ccccn2)c1)c1cc(Cl)ccn1 do in these assays?
HCMV inh: 68.1; FMDV inh: 19.2%; AmpC inh detg: -3.9%; AmpC no deterg: 0.0%; HCV inh: 5.01µM*

What do the screens show for `O=c1[nH]c(=O)n(-c2ccccc2)c2c1C(C(F)(F)F)(C(F)(F)F)N=C(CCC1CCCCC1)N2`?
HCMV inh: -10.1; FMDV inh: 25.1µM*; AmpC inh detg: -15.0%; AmpC no deterg: 3.0%; HCV inh: inconclusive

How did COC(=O)[C@@]12C[C@@H](CC(=O)NCc3ccc(C)o3)C(=O)N(CCc3ccc(OC)c(OC)c3)C1=CCC(C)(C)C2 do in these assays?
HCMV inh: 4.8; FMDV inh: -7.4%

What do the screens show for `CCN1C[C@@H]2[C@@H]3C(=O)N(C)C(=O)[C@@H]3[C@](Cc3ccccc3)(C1=O)N2C(=O)c1ccc(F)cc1`?
HCMV inh: 10.6; FMDV inh: 2.0%; HCV inh: 0.2%

Results for Cc1onc(C(=O)N2CCN(C(c3ccccc3)c3ccccc3)CC2)c1[N+](=O)[O-] ?
HCMV inh: -103.2*; FMDV inh: inconclusive; AmpC inh detg: inconclusive; AmpC no deterg: 1.3%; HCV inh: inconclusive

Results for O=C(NCCc1ccccc1)C(c1cccs1)N(C(=O)CCl)c1ccc(Cl)cc1 (stereo not given) ?
HCMV inh: -99.5*; FMDV inh: 35.5µM*; AmpC inh detg: -5.2%; AmpC no deterg: 1.0%; HCV inh: inconclusive

Results for Cc1onc(-c2c(Cl)cccc2Cl)c1C(=O)Nn1cnnc1 ?
HCMV inh: 0.5; FMDV inh: -11.5%; AmpC inh detg: -13.9%; AmpC no deterg: -9.2%; HCV inh: 5.1%

What do the screens show for `CCN1CCN(c2cc(C(C)(C)C)nc3c(-c4ccccc4)c(C)nn23)CC1`?
HCMV inh: -74.9*; FMDV inh: -7.9%; AmpC inh detg: -0.5%; AmpC no deterg: 50.5%; HCV inh: 3.98µM*

Results for Cc1ccc(C)c(NC(=O)c2cc3ccccn3n2)c1 ?
HCMV inh: -14.8; FMDV inh: 34.7%; AmpC inh detg: inconclusive; AmpC no deterg: 4.47µM*; HCV inh: 9.0%

How did CCCC(O)(CCC)C(=O)NN(C(=O)CCl)c1ccccc1 do in these assays?
HCMV inh: -81.2*; FMDV inh: inconclusive; AmpC inh detg: -14.6%; AmpC no deterg: -11.0%; HCV inh: inconclusive

What do the screens show for `O=C([C@@H]1C[C@@H](Sc2nc3ccccc3[nH]2)CN1Cc1ccc(C(F)(F)F)cc1)N1CCN(c2ccccc2F)CC1`?
FMDV inh: -13.5%

What do the screens show for `O[C@@H]1[C@@H](O)C=C2CCN3Cc4cc5c(cc4[C@H]1C23)OCO5` (stereo not given in full)?
HCMV inh: -97.6*; FMDV inh: inconclusive; AmpC inh detg: inconclusive; AmpC no deterg: -15.9%; HCV inh: 3.16µM*
